Bioassay records (PubChem)
Most compounds without a hit are left out; they make up all but 3.4% or so of the library.
GPR151 activ: human GPR151 activation; PathHunter beta-arrestin GPR151 cells, luminescence; activation, % at 11.2 µM; 650,000 tested, 1% active; AID 1508602; in the data active = activation above about 4.9%;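 also: 0% = median of compound wells and 100% = cells with positive control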
TEAD-YAP inh: TEAD-YAP interaction inhibition | HEK-TIYL cells, TEAD-Gal4/YAP UAS-luciferase luminescence | inhibition, % at 9.12 µM | 640,000 tested, 1.4% active | AID 1259422; in the data active = inhibition above about 32%;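 also: 0% = median of test compound wells and 100% = reference inhibitor wells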
FBW7 activator: activators of human E3 ligase FBW7; AID 1259310; AlphaScreen FBW7–phospho-cyclin E peptide binding, activator screen; 650,000 tested, 0.13% active; normalized activity (activation), % at 26.1 µM; Q969H0; in the data active = normalized activity above about 1.9%;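 also: purified mutant Fbw7 with reduced substrate affinity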
Target sequence (Q969H0 whole entry, looked up): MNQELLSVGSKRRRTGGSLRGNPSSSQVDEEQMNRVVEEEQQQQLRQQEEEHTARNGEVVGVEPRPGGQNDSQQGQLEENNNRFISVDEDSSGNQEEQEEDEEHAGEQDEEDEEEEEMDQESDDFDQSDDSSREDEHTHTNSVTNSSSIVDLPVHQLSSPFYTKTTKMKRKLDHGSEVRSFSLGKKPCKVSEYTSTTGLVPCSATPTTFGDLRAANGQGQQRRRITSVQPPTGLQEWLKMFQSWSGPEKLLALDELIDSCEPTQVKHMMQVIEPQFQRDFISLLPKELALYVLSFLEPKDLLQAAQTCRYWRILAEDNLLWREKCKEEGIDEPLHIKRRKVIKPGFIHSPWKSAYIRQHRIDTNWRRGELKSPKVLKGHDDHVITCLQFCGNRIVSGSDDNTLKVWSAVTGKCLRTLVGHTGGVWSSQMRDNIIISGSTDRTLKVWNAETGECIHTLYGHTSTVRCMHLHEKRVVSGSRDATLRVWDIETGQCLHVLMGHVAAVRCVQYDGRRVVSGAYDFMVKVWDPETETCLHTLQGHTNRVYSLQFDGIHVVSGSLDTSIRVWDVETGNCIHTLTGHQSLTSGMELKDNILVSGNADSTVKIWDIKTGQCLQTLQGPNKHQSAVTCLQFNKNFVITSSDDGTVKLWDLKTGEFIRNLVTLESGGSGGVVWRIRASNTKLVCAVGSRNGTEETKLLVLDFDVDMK
MITF inh: human MITF inhibition, primary screen; AlphaScreen MITF homodimerization, bead proximity signal; O75030; 650,000 tested, 0.91% active; inhibition, % at 2.6 µM; in the data active = inhibition above about 50%;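 also: 0% = vehicle wells with protein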
* marks the source's active call; other numbers are inactive results; . = no result given.

SMILES	GPR151 activ	TEAD-YAP inh	FBW7 activator	MITF inh
c1ccc(Nc2nc(Nc3cccnc3)nc3c2ncn3-c2ccccc2)cc1	-2	34*	0	15
COc1ccc(/C=C2/SC(=S)N(CCC(=O)O)C2=O)cc1	1	58*	0	1
COc1cc(C(=O)N2CCN(Cc3ccccc3F)CC2)cc(OC)c1OC	0	13	0	18
COc1cccc(/C=N/NC(=O)c2ccc(C(C)(C)C)cc2)c1O	3	39*	-1	15
Cc1cc(=O)oc2cc(OC(=O)c3ccco3)ccc12	0	-1	0	15
Cc1ccc(C2Nc3ccc(C(=O)c4ccccc4)cc3NC3=C2C(=O)CCC3)cc1 (stereo not given)	-1	41*	0	-2
Fc1ccc(-c2cc3nc4c(c(N5CCOCC5)n3n2)CCC4)cc1	1	5	0	6
CCOC(=O)c1[nH]c(C)c(C(=O)NCc2ccc(C)cc2)c1C	1	-1	0	-5
Cc1nc(C)c(CC(=O)Nc2nc3c(s2)CCCC3)s1	0	40*	0	4
COc1ccccc1N1CCN(Cc2cc(COC(C)C)c3cccnc3c2O)CC1	1	35*	-1	82*
O=C(Nc1cccc2ccccc12)c1cc([N+](=O)[O-])ccc1Cl	2	60*	0	14
COC(=O)c1nnn(CC(=O)Nc2cc(C(F)(F)F)ccc2Cl)c1C(=O)OC	0	14	0	3
COc1ccc(C(=O)NNC(=O)C2CCC(C(C)(C)C)CC2)cc1 (stereo not given)	1	9	0	0
COC(CNC(=O)c1ccc2c(c1)N=C(C)c1c(C)ccc(C)c1S2)OC	-1	58*	0	1
COc1cc(/C=C(\C#N)C(=O)Nc2ccc(O)cc2)cc(Cl)c1O	0	54*	0	3
O=C(Cn1nc(C(=O)N2CCOCC2)cc1-c1cccs1)NCCC1=CCCCC1	2	10	0	-4
CC(=O)Nc1ccc(CN2CCc3nnc(C(C)C)n3CC2)cc1	0	-10	0	-15
O=C(CCNC(=O)c1ccccc1)NCCc1ccccc1	0	-5	0	11
COc1ccc(Cl)cc1NC(=O)Cn1nnc(C(=O)NCc2cccs2)c1N	0	45*	0	-7
COCCNc1nc(SCc2cc(F)cc3c2OCOC3)nc2ccccc12	1	-1	0	-19
COc1ccc(CNC(=O)C2CC(c3ccccc3OC)=NO2)cc1 (stereo not given)	-1	48*	0	-1
Cc1ccc2c(c1)C1C=CCC1C(C(=O)O)N2 (stereo not given)	0	-6	-2	70*
COC(=O)C1=C(C)Nc2ncnn2C1c1ccc(OC)c(Br)c1 (stereo not given)	1	32*	0	2
CCN1/C(=C/c2ccc3cc(C)ccc3[n+]2CC)Sc2ccc(O)cc21	1	87*	-1	31
CCOC(=O)c1ccc(N=CC2=C(O)c3ccccc3C2=O)cc1	-1	48*	0	2
SMILES	GPR151 activ	TEAD-YAP inh	FBW7 activator	MITF inh
COC(=O)COc1ccc(/C=C(/C#N)C(=O)NCCc2c[nH]c3ccccc23)cc1	-1	-2	0	-5
CCCNC(=O)CCS(=O)(=O)c1nc(-c2ccc(OC)cc2)cc(C(F)(F)F)n1	0	10	2.1*	3
C#C[C@]1(O)CC[C@H]2[C@@H]3CCC4=CC(=O)CC[C@@H]4[C@H]3CC[C@@]21C	0	.	0	26
Cc1ccc(S(=O)(=O)Cc2ccc(C(=O)N3CCN(c4ccccc4)CC3)o2)cc1	0	40*	0	16
Cc1ccc(Cl)cc1N1CCN(CC(O)COCC2COc3ccccc3O2)CC1 (stereo not given)	1	-5	0	6
COc1ccc(NC(=O)CCS(=O)(=O)c2ccc3c(c2)SCC(=O)N3)c(OC)c1	1	5	0	18
CCOC(=O)/C(C(N)=O)=C(\O)C(=O)/C=C(\O)c1ccc(C)cc1	1	-5	0	0
CCOC(=O)c1c(C)[nH]c(C)c1C(=O)CCl	-1	71*	0	7
CCOc1ccc(N2CSC3=C(C#N)C(c4cccs4)CC(=O)N3C2)cc1 (stereo not given)	1	-10	0	-13
Nc1cccc(-c2nc(Nc3ccccc3)c3ncn(-c4ccsc4)c3n2)c1	0	49*	0	1
COc1cccc(NS(=O)(=O)c2cc(C(=O)N3CCN(Cc4ccccc4)CC3)ccc2NCCc2ccc(OC)c(OC)c2)c1	0	52*	0	3
O=C1/C(=C/c2ccc(-c3ccc(Cl)c(Cl)c3)o2)C=C(c2ccccc2)N1c1ccc(Cl)c(Cl)c1	0	5	0	5
Cc1ccc2c(c1)cc1c(=O)n(CC(=O)NCCN3CCOCC3)nc(C)n12	0	-10	0	13
CCNS(=O)(=O)c1ccc(NC(=O)c2ccccc2OCC)cc1	0	7	1	19
Cc1nc(NCCC2=CCCCC2)c2cc(C)sc2n1	0	41*	0	-1
CC1CCC(C(=O)NC(Cc2c[nH]c3ccccc23)C(=O)Nc2cccnc2)CC1 (stereo not given)	0	58*	0	9
Cc1c(C(=O)N2CCN(Cc3ccccc3)CC2)sc2ncnc(N3CCN(c4ccccn4)CC3)c12	3	37*	0	-10
CC1(Cc2cccc(F)c2)C(=O)Nc2ccc(-c3cccnc3)cc21 (stereo not given)	4	40*	0	23
COc1cc(/C=C2\SC(=S)N(CCCC(=O)O)C2=O)ccc1O	2	62*	0	5
Cc1nc(Nc2ccc(F)cc2F)c2c3c(sc2n1)CCC3	0	12	0	-2
CC(=O)c1ccc(NC(=O)N2CCN(Cc3nc4ccccc4[nH]3)CC2)cc1	-1	-1	0	3
O=C(CN1CCOCC1)NNc1nc(-c2ccccc2)c2cc(Cl)ccc2n1	1	19	0	3
Cc1cc(C)nc(N/N=C/c2ccc(O)c(O)c2O)n1	2	12	-1	52*
Cc1cc2c(cc1C)CN(c1cccc(C(=O)NN)c1)C2	2	38*	0	-7
O=C1OC(c2ccc(Cl)c([N+](=O)[O-])c2)=N/C1=C\c1cccc(F)c1	1	4	2.0*	-19
COc1cccc(CCNC(=O)C2CC23CCN(C(=O)C2(c4ccccc4)CC2)CC3)c1 (stereo not given)	0	-2	0	3
COc1cc(Nc2nc(Nc3cnccn3)nc3c2ncn3C(C)C)cc(OC)c1OC	2	47*	0	5
